For ten compounds, Potency results are on record in PubChem BioAssay (NCATS).

Molecules are shown by their SMILES. Records with an inconclusive call do not appear. Unmarked numbers belong to inactive results. Calls come from the whole dose curve. Bounds are passed on as bounds.
Potency is the fitted concentration of half-maximal effect.

The experiment in a line: Cell Viability - BJ (AID 421).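 Note: cells exposed to compound for 40 hours at 37 °C before readout.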 The following applies: BJ fibroblast viability, qHTS. The text has this:
NIH Chemical Genomics Center [NCGC]
NIH Molecular Libraries Screening Centers Network [MLSCN]
National Institutes of Environmental Health Sciences [NIEHS]
National Toxicology Program [NTP]
We have developed a 1536-well cell-based assay for quantitative high throughput screening (qHTS) against a number of cell lines to determine in vitro cytotoxicity of small molecules. This particular assay uses the BJ cell line from ATCC which is derived from normal human foreskin fibroblasts.
NCGC Assay Protocol Summary:
The CellTiter-Glo luminescent cell viability assay (Promega) is a homogeneous method to measure the number of viable cells in culture. The end point readout of this assay is based on quantitation of intracellular ATP, an indicator of metabolic activity, using the luciferase reaction. Luciferase catalyzes the oxidation of beetle Luciferin to oxyluciferin and light in the presence of ATP. The luminescent signal is proportional to amount of ATP present.
Using the CellTiter-Glo luminescent cell viability assay, the amount of cellular ATP was measured in the BJ cell line with complete culture medium following compound treatment for 40 hours. The assay was performed in opaque white Kalypsys 1536-well plates. In the screen, tamoxifen and doxorubicin were used as positive controls. Library compounds were measured for their ability to cause acute toxicity in the cell line, as reflected by a decrease in intracellular ATP levels, in a concentration-dependent manner. Data were normalized to the controls for basal activity (DMSO only) and 100% inhibition (100 uM tamoxifen). AC50 values were determined from concentration-response data modeled with the standard Hill equation.
qHTS protocol fo CellTiter Glo BJ cellular assay
[Step] [Parameter] [Value] [Description]
1. Reagent; 5 uL; 1500 BJ cells/well
2. Time; 5 hr; 37 °C incubation
4. Controls; 23 nL; Tamoxifen 0.34 uM to 100 uM & Doxorubicin 0.02 nM to 100 uM
5. Time; 40 hr; 37 °C incubation
6. Reagent; 5 uL; CellTiter Glo reagent
7. Time; 20 min; Room Temperature
8. Detection; Luminescence; Viewlux plate reader
Keywords: cell viability, cytotoxicity, BJ cell line, luminescence, NTPHTS, NTPHTS_NCGC, NIEHS, EPA, DSSTox, MLSMR, MLSCN, NIH Roadmap, qHTS, NCGC
For orientation: qHTS replaces the single test concentration by a dilution series.
For `CCOP(=S)(OCC)Oc1cc(C)nc(C(C)C)n1`, the Potency is > 92 µM.

On to `N[C@@H](Cc1ccc(N(CCCl)CCCl)cc1)C(=O)O`, for which the Potency was > 92 µM.

On to `OCCOc1ccccc1`, for which the Potency is > 92 µM.

For the compound `Oc1cccc2cccnc12`, the Potency is > 92 µM.

`Oc1ccccc1-c1ccccc1`: the Potency was > 92 µM.

With `Oc1ccc(Cl)cc1Cc1ccccc1`, the Potency is > 92 µM.

`CNCC(O)c1ccc(O)cc1` (stereo not given): the Potency is > 92 µM.

Turning to `NCC(O)c1ccc(O)cc1` (stereo not given), the Potency is > 92 µM.

For `CCCC(C)(COC(N)=O)COC(=O)NC(C)C` (stereo not given), the Potency is > 92 µM.

Take `c1ccc2c(c1)Nc1ccccc1S2`: the Potency was > 92 µM.
